Growth data for 25 compounds are collected here from PubChem BioAssay (NCI).

Experiment in all cases: NCI-60 one-dose screen, 48 h (100 = growth as untreated, 0 = no growth, -100 = all killed)
Holding throughout (settings): 10 µM unless noted

In test [1] the test system is NCI-H23 lung.
Test [2] has as its system NCI-H226 lung.
Test [3] has as its system NCI-H322M lung.
Test [4] deals with HOP-62 NSCLC.
Test [5] relates to NCI-H460 lung.
Test [6] relates to HOP-92 NSCLC.
The test system of test [7] is NCI-H522 lung.
Test [8] concerns A549/ATCC NSCLC.
Test [9] has as its system 786-0 renal.
Test [10] deals with COLO 205 colon.

The panel holds about 83,000 compounds, 20% with a hit somewhere; the sample as a whole holds those more often.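 96-well plates, one dose, 48 hours. Percent growth reported; active if below 10.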 A number with no mark means an inactive call. Activity calls are given as the source filed them.

As for `Nc1nc(N)c2c(n1)NC(c1ccc(Cl)cc1)CC(c1ccc(Nc3nc(NCCO)nc(Nc4ccc(Cl)cc4)n3)cc1)=N2` (stereo not drawn), the growth is 33% in [1]; 81.8% in test [2]; 55.6% in [3]; -63.7% (active) in test [4]; -57.2% (active) in [5]; 67.4% in [6]. Besides, the figures for the growth in test [7], in test [8] and in test [9] were 25.2%, 52% and 28%, respectively.
Consider `O=C(Nc1ccccc1)Nc1nc2ccc([N+](=O)[O-])cc2s1`, for which the growth in [1] was 0.812% (active); in [2], 0.421% (active); in [3], 10%; in [4] it was 8.52% (active); in test [5] it was 4.82% (active); in test [6] it was -22.2% (active). Also, the growth in test [7] was 3.38% (active); in test [8], 8.07% (active); in [9], 14.1%.
In the case of `O=C(NCCCNc1cc(-c2cn(-c3ccccc3)nc2-c2cccc(O)c2)ccn1)Nc1cccc(C(F)(F)F)c1`, the growth was 58% in test [1]; 62% in test [2]; 54.2% in test [3]; 43.2% in [4]; 28.7% in test [5]; 40.2% in test [6]. The growth is 46.9% in test [7], 49% in test [8] and -4.95% (active) in test [9].
In the case of `C/C(=C(/c1ccc(O)cc1)c1ccc(OCCN(C)C)cc1)c1ccc(Cl)cc1`, the growth in test [1] was 56.8%; in test [2], 89.4%; in test [3], 48%; in [4], 67.4%; in [5] it was 15%; in [6] it was 32.5%. The figures for the growth in [7], in test [8] and in test [9] were 57.8%, 56.4% and 50.2%, respectively.
`Cc1ccc(-n2cc(/C=C/C(=O)c3ccc(S(C)(=O)=O)cc3)c(-c3ccc(S(C)(=O)=O)cc3)n2)cc1`: the growth was 87.4% in test [1]; 100% in test [2]; 94.6% in [3]; 89.2% in [4]; 100% in [5]; 115% in test [6]. Moreover, the growth in test [7] is 74.2%; in test [8], 103%; in test [9] it was 103%.
For `O=C1c2c(c3c4cccnc4[nH]c3c3ccc4ccccc4c23)C(=O)N1CCN1CCOCC1`, the growth in test [1] was 45.3%; in test [2], 71.5%; in test [3] it was 84.5%; in test [4] it was 47.6%; in test [5] it was 10.6%; in test [6], 80.7%. Moreover, the growth in test [7] is 60.5%; in test [8], 55.4%; in test [9], 77.9%.
In the case of `CN1CCN(c2ccc3c(c2)nc(NNC(=O)c2ccncn2)c2cccn23)CC1`, the growth in test [1] was 36.2%; in test [2], 44.5%; in [3], 30.2%; in test [4] it was 35.7%; in [5], 27.4%; in [6] it was 53.1%. The growth in test [7] is 18.2%; in test [8], 23.3%; in [9], 9.5% (active).
Regarding `COc1cnc2c(c1)C(=O)c1c-2n(CCCNCC2CC2)c(=O)c2cc(F)ccc12`, the growth in [1] was -44.5% (active); in test [2], -14.1% (active); in [3], -1.44% (active); in [4] it was -31.6% (active); in test [5], -66.6% (active); in test [6] it was -5.96% (active). The figures for the growth in test [7], in [8] and in test [9] were -55.3% (active), -61.9% (active) and -32.4% (active), respectively.
In the case of `O=C(/C=C/Nc1ccc(S(=O)(=O)O)cc1)c1ccc(F)cc1`, the growth in [1] is 95.9%; in [2] it was 98.5%; in test [3] it was 102%; in [4] it was 117%; in test [5], 101%; in test [6] it was 96.2%. Besides, the growth in test [7] is 98.5%; in [8] it was 101%; in test [9] it was 106%.
Take `COc1ccc(C2CC(c3ccc(Nc4nc(NCCO)nc(Nc5ccc(Cl)cc5)n4)cc3)=Nc3c(N)nc(N)nc3N2)cc1` (stereo not drawn): the growth in test [1] is 57.8%; in test [2], 88.7%; in [3], 93.2%; in test [4] it was 37.4%; in [5] it was 63%; in test [6], 74.6%. The growth was 56.1% in test [7], 95.1% in [8] and 71% in [9].
Consider `CNC(=O)c1cc(Oc2ccc3nc(NC(=O)c4cc(C)cc(C)c4)sc3c2)ccn1`, for which the growth in test [1] was 97.2%; in test [2], 75%; in test [3], 103%; in test [4], 98.6%; in [5], 93.1%; in [6], 9.05% (active). The growth in test [7] is 84.2%; in test [8] it was 89.7%; in test [9], 59%.
For the compound `O=c1cc(-c2ccccc2)nc2sc(-c3c[nH]c4ccc(F)cc34)nn12`, the growth in test [1] is 73.2%; in [2], 41%; in [3] it was 61.2%; in [4] it was 19.1%; in test [5], 17.2%; in test [6], -1.32% (active). The growth was 62.6% in test [7], 58.7% in test [8] and 15.8% in test [9].
As for `O=c1c2ccccc2nc(COc2ccccc2)n1/N=C/C=C/c1ccccc1`, the growth was 95.9% in test [1]; 98.1% in [2]; 93% in test [3]; 98.6% in test [4]; 99.1% in [5]; 102% in test [6]. In addition, the growth was 81.4% in test [7], 100% in test [8], 100% in [9] and 113% in test [10].
`Cc1cc(F)cc(NS(=O)(=O)c2ccc(-c3cnc(C4CC4)o3)cc2)c1`: the growth in [1] was 19.8%; in [2] it was 53.8%; in test [3], 46.9%; in [4] it was 34.2%; in test [5], 13.8%; in test [6], 35.6%. The growth is 8.89% (active) in [7], 27.8% in test [8], 47% in test [9] and 1.45% (active) in [10].
In the case of `c1ccc(-c2n(Cc3ccc4ccccc4c3)c3c4ccccc4c4ccccc4c3[n+]2Cc2ccc3ccccc3c2)cc1`, the growth was -79.9% (active) in test [1]; -74% (active) in test [2]; -80.1% (active) in [3]; -69.2% (active) in test [4]; -62.9% (active) in test [5]; -77% (active) in test [6]. The growth in test [7] was -74.9% (active); in [8] it was -69.2% (active); in [9], -67% (active); in test [10], -59.5% (active).
Take `CCOC(=O)CC(=O)CSC1=NC2C(NN1)N(C)C(=O)N2C` (stereo not drawn): the growth in test [1] is 75.5%; in test [2], 100%; in test [3] it was 103%; in test [4], 107%; in [5] it was 105%; in test [6] it was 88.7%. Also, the growth was 72.8% in [7], 102% in test [8], 103% in [9] and 108% in [10].
For the compound `C#C[C@]1(O)CC[C@H]2[C@@H]3CC=C4c5sc(-c6ccc(OC)cc6)nc5CC[C@]4(C)[C@H]3CC[C@@]21C`, the growth is 73.7% in [1]; 69.3% in test [2]; 74.5% in [3]; 70.8% in test [4]; 43.5% in test [5]; 102% in test [6]. The growth in [7] was 80.6%; in test [8], 74.7%; in test [9] it was 16.8%; in [10], 81.9%.
Consider `C=C(C)[C@@H]1CC[C@]2(C)[C@H](CC=C3[C@@H]4CC(C)(C)CC[C@]4(C(=O)NCC#CCN4CCN(C)CC4)CC[C@]32C)[C@@]1(C)CCC#N`, for which the growth in [1] is 79.4%; in test [2], 86.7%; in [3], 85.8%; in test [4], 81.3%; in test [5], 10.7%; in [6] it was 13%. In addition, the growth in test [7] is 78.3%; in [8] it was 52.9%; in test [9], 52.3%; in test [10], 86.6%.
For the compound `O=C(NCCNc1cc(-c2cn(-c3ccccc3)nc2-c2cccc(O)c2)ccn1)Nc1ccc(Cl)c(C(F)(F)F)c1`, the growth is 41.3% in [1]; 81.5% in test [2]; 68.4% in test [3]; 85.3% in test [4]; 58.5% in test [5]; 44% in test [6]. The growth was 72.5% in [7], 61.8% in test [8], 64.6% in test [9] and 92.9% in [10].
With `COc1ccc([C@H]2[C@H](O)C(=O)N2c2cc(OC)c(OC)c(OC)c2)cc1Cl`, the growth in test [1] is 29.9%; in [2] it was 21.6%; in test [3] it was 49.1%; in test [4], 23.1%; in test [5], 1.57% (active); in test [6], -6.45% (active). For the same compound, the growth in test [7] is -39.7% (active); in test [8], 19.1%; in test [9], 22.1%; in test [10], -79.3% (active).
For `O=C(NCCCNc1cc(-c2cn(-c3ccccc3)nc2-c2cccc(O)c2)ccn1)Nc1ccc(F)cc1`, the growth in test [1] was 26.3%; in test [2], 32.6%; in [3], 35.3%; in test [4], 24%; in [5], 21.4%; in test [6], -11.5% (active). Further, the growth in [7] was 1.7% (active); in test [8], 29.2%; in [9], -39.4% (active); in test [10], -39.4% (active).
As for `CCCCSc1nnc(-c2ccc(-c3ccc(Cl)cc3)nc2C)o1`, the growth in test [1] was 95%; in test [2] it was 95.9%; in [3], 103%; in test [4] it was 108%; in [5] it was 101%; in [6], 93.4%. Besides, the growth in test [7] is 98%; in test [8] it was 102%; in [9] it was 96.9%; in [10] it was 101%.
For `C#C[C@]1(O)CC[C@H]2[C@@H]3CC=C4c5sc(Nc6ccc(OC)nc6)nc5CC[C@]4(C)[C@H]3CC[C@@]21C`, the growth in [1] was 63.1%; in [2], 47.4%; in test [3] it was 85%; in test [4] it was 51.7%; in [5] it was 41.5%; in test [6], 60%. For the same compound, the growth in test [7] was 36%; in [8] it was 55.2%; in [9], -27.6% (active); in test [10], 49.3%.
Regarding `N#Cc1c(NC(=O)c2ccc(F)c(Cl)c2)sc2c1CCC(=O)C2`, the growth was -7.87% (active) in test [1]; 18.3% in [2]; 53.6% in test [3]; 8.63% (active) in test [4]; 4.07% (active) in [5]; -37.4% (active) in test [6]. The growth in [7] is 3.24% (active); in test [8], 19.4%; in test [9], 21.3%; in test [10], -50.2% (active).
For the compound `O=C(CCCCCCN1CC(=O)N2[C@@H](c3cc(F)cc(F)c3)c3[nH]c4ccccc4c3C[C@H]2C1=O)NO`, the growth in [1] is 77.4%; in [2], 98.1%; in [3], 75.1%; in [4], 63.4%; in test [5], 64.4%; in test [6], 49.2%. Also, the growth in test [7] is 41.2%; in test [8], 90.5%; in test [9] it was 90.9%; in test [10] it was 53.1%.
